Experiment [1] can be described thus: Nuclear factor erythroid 2-related factor 2/antioxidant responsive element (Nrf2/ARE) small molecule agonists: qHTS cell viability counter screen in human keratinocytes (AID 1919968; active = well fitted curve in the direction sought with a large enough effect in the repeat runs; an effect the other way counts as inactive or inconclusive; also: nearly all actives have a fitted effect of over 55% in size; also: potency is read from the fitted curve at half-maximal effect). The gist of the method: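 Parallel cytotoxicity read: KeratinoSens HaCaT cells, compound treatment 23 h, viability by CellTiter-Fluor fluorescence 1 h post-reagent.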
(Quantitative high-throughput screening tests each substance at several concentrations.)

For experiment [2], the target named is Gonadotropin-releasing hormone receptor (Homo sapiens) (UniProt P30968). The experiment can be described thus: Human gonadotropin-releasing hormone receptor (GnRHR) small molecule agonists, calcium flux assay in GnRHR-HEK293 cells (AID 1920063). Also: nearly all actives have a fitted effect of over 35% in size. The gist of the method:
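Calcium flux, agonist mode, human GnRHR stably integrated in HEK293; dye 1 h at 37 C before compound; Ex/Em=480/540 kinetic read, 3 min; 15 concentrations, triplicate.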
(A change in cytosolic calcium serves as a functional read-out for many receptors and channels.)

Experiment [3] concerns the target KiSS-1 receptor (Homo sapiens) (UniProt Q969F8). Kind of experiment: Human kisspeptin (KISS1R) small molecule agonists, calcium flux assay in KISS1R-HEK293 cells (AID 1920064; active = well fitted curve in the direction sought with a large enough effect in the repeat runs; an effect the other way counts as inactive or inconclusive). The gist of the method: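 Triplicate 15-concentration series were applied to dye-loaded human KISS1R HEK293 cells, and agonist-evoked calcium fluorescence was captured for 3 min.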
Experiment [4] can be described thus: G protein-coupled receptor (GPCR) small molecule agonists, calcium flux assay: HEK293 wild type cell line counter screen (AID 1920065). A digest of the protocol: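 Non-specific calcium responders were flagged by adding DMSO-dissolved compounds to dye-loaded cells and reading 480/540 nm fluorescence each second for 3 min; ATP served as positive control.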
A short description of experiment [5]: p53 small molecule agonists, cell-based qHTS assay with human liver microsomes (AID 1963577). Also: potency is read from the fitted curve at half-maximal effect.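 As to activation: p53 response element beta-lactamase reporter cells with liver microsomes plus NADPH.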 The gist of the method:
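Metabolically competent format: test substances, human liver microsomes and NADPH (both 0.5 mg/mL final) incubated with p53RE-bla cells 16 h at 37 C. Beta-lactamase reporter signal then quantified by fluorescence.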

A short description of experiment [6]: p53 small molecule agonists, cell-based qHTS assay with human liver microsomes: qHTS cell viability counter screen (AID 1963579). Also: nearly all actives have a fitted effect of over 45% in size. A digest of the protocol: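 Tox21 library compounds, delivered from DMSO stocks, were tested on p53RE-bla cells together with 0.5 mg/mL human liver microsomes and 0.5 mg/mL NADPH (final) over 16 h at 37 C; CellTiter-Glo luminescence served as the cytotoxicity measure.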

A short description of experiment [7]: p53 small molecule agonists, cell-based qHTS assay with rat liver microsomes: qHTS cell viability counter screen (AID 1963580). Also: nearly all actives have a fitted effect of over 45% in size. Also: potency is read from the fitted curve at half-maximal effect. The gist of the method: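 After the beta-lactamase ratio was read, CellTiter-Glo was added to the same wells and luminescence measured at 30 min; cells had been treated 16 h at 37 C with compounds, rat liver microsomes and NADPH (0.5 mg/mL final each).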

The nature of experiment [8]: p53 small molecule agonists, cell-based qHTS assay: qHTS cell viability counter screen (AID 1963581). Also: nearly all actives have a fitted effect of over 45% in size. Also: potency is read from the fitted curve at half-maximal effect. The gist of the method: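 Multiplexed with the reporter read, a CellTiter-Glo step (30 min, room temperature) gauges ATP-based viability of HCT-116 p53RE-bla cells after 16 h compound incubation at 37 C.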
The nature of experiment [9]: p53 small molecule agonists, cell-based qHTS assay (AID 1963582; active = well fitted activation curve with a large enough effect in the signal ratio in the repeat runs, not every such curve was filed as active; the % refers to the signal ratio). The gist of the method: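 Beta-lactamase reporter cells (p53RE-bla) treated with compounds for 16 h at 37 C; FRET substrate, 2 h, room temperature; fluorescence intensity.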
Experiment [10] concerns the target 5-hydroxytryptamine receptor 2A (Homo sapiens) (UniProt P28223). Kind of experiment: 5-hydroxytryptamine receptor 2A (HTR2A) small molecule antagonists, cell-based qHTS assay (AID 1963586). Also: nearly all actives have a fitted effect of over 45% in size. Also: potency is read from the fitted curve at half-maximal effect. The gist of the method: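 CHO cells stably expressing human HTR2A were plated for 18 h at 37 C, then loaded with calcium dye for 1 h. Compounds were preincubated 5 min at room temperature before DOI (4 nM solution) was added. Kinetic fluorescence was read for 3 min.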

The target is the same in experiment [11]. Kind of experiment: 5-hydroxytryptamine receptor 2A (HTR2A) small molecule agonists, cell-based qHTS assay (AID 1963587). Also: nearly all actives have a fitted effect of over 30% in size. A digest of the protocol:
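CHO cells stably expressing human HTR2A, plated 18 h, loaded with calcium dye 1 h at 37 C. Agonist mode: compounds added and intracellular calcium fluorescence recorded kinetically for 2 min at 1 sec intervals.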

The target of experiment [12] is Muscarinic acetylcholine receptor M1 (Homo sapiens) (UniProt P11229). Kind of experiment: Cholinergic receptor muscarinic 1 (CHRM1) small molecule antagonists, cell-based qHTS assay (AID 1963588). Also: nearly all actives have a fitted effect of over 40% in size. The gist of the method:
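Compounds were tested at 15 concentrations in three independent runs. Dye-loaded CHRM1-CHO cells were exposed 5 min at room temperature before stimulation by acetylcholine added at 50nM. Intracellular calcium was read kinetically on FDSS for 3 min.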

The target is the same in experiment [13]. Kind of experiment: Cholinergic receptor muscarinic 1 (CHRM1) small molecule agonists, cell-based qHTS assay (AID 1963589). Also: nearly all actives have a fitted effect of over 35% in size. A digest of the protocol: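 qHTS, 15-point titration, 3 independent runs: compounds pin-transferred onto dye-loaded CHRM1-CHO cells (human M1), calcium fluorescence followed every second to detect agonism.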
Experiment [14] can be described thus: cAMP Responsive Elements (CRE) small molecule agonists, cell-based qHTS assay (AID 1963590). A digest of the protocol:
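Quantitative HTS for CRE agonists: HEK 293T CRE-bla cells, overnight plating, 3 h compound incubation at 37 C/5% CO2, then 2 h room-temperature LiveBLAzer B/G FRET substrate loading.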

Experiment [15] is described as follows: cAMP Responsive Elements (CRE) small molecule antagonists, cell-based qHTS assay (AID 1963591; active = well fitted inhibition curve with a large enough effect in the signal ratio in the repeat runs, not every such curve was filed as active; the % refers to the signal ratio). The gist of the method: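 Fluorescence intensity from cleaved LiveBLAzer B/G substrate (2 h, room temperature) quantified CRE-bla activity in HEK 293T cells exposed 3 h to compound with 0.25 uM final NKH477.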
Experiment [16] concerns the target D(2) dopamine receptor (Homo sapiens) (UniProt P14416). The experiment can be described thus: Dopamine D2 receptor (DRD2) small molecule agonists, cell-based qHTS assay (AID 1963594). Also: nearly all actives have a fitted effect of over 35% in size. A digest of the protocol:
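HEK293 cells stably expressing human DRD2, pre-treated with PDE inhibitor Ro20-1724 (0.1 mM final) and compound 10 min at room temperature, then stimulated with NKH477 (200nM […]) for 30 min. cAMP read by HTRF (665/620 nm).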

Experiment [17] has the same target. Kind of experiment: Dopamine D2 receptor (DRD2) small molecule antagonists, cell-based qHTS assay (AID 1963595; active = well fitted inhibition curve with a large enough effect in the signal ratio in the repeat runs, with a control signal flat; the % refers to the signal ratio; also: potency is read from the fitted curve at half-maximal effect). The gist of the method:
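Human DRD2 antagonist qHTS measuring cAMP by HTRF. The cells are exposed to compound for 10 min, then to NKH477 (200 nM) and quinpirole (12 nM) for 30 min at RT, with Ro20-1724 (0.1 mM) present throughout.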

For experiment [18], the target named is Beta-2 adrenergic receptor (Homo sapiens) (UniProt P07550). Kind of experiment: Adrenergic beta2 receptor (ADRB2) small molecule antagonists, cell-based qHTS assay (AID 1963592). Also: nearly all actives have a fitted effect of over 50% in size. Also: potency is read from the fitted curve at half-maximal effect. The gist of the method: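 Assay format: CHO-ADRB2 cells, 18-20hr seeding at 37C/5% CO2, then compound plus 1nM isoproterenol agonist mix for 0.5hr RT. Homogeneous time-resolved fluorescence cAMP detection after 1hr, expressed as 665/615 nm ratio.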
Chain of Beta-2 adrenergic receptor (Homo sapiens) (P07550 whole entry, looked up): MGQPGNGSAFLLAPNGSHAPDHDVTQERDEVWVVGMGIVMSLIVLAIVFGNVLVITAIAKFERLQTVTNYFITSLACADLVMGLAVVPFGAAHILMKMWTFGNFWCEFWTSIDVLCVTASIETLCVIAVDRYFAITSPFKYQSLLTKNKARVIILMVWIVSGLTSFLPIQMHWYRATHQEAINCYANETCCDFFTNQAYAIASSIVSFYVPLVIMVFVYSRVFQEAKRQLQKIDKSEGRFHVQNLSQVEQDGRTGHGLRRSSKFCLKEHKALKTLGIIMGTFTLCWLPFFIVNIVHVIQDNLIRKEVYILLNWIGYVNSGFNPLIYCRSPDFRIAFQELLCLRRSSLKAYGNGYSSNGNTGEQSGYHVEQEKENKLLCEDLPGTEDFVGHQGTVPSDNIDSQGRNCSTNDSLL

Experiment [19] shares this target. Kind of experiment: Adrenergic beta2 receptor (ADRB2) small molecule agonists, cell-based qHTS assay (AID 1963593).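 Also: CHO cells stably overexpressing human ADRB2.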 The gist of the method:
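CHO cells stably over-expressing ADRB2 were plated overnight at 37C, then dosed with compounds plus a stimulation mix containing 100uM IBMX and 25uM Ro-20-1724 for 0.5hr at room temperature. cAMP was measured by HTRF competition, 1hr.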

A short description of experiment [20]: p53 small molecule agonists, cell-based qHTS assay with rat liver microsomes (AID 1963578). The gist of the method: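 Each plate received p53RE-bla cells, then compound, then rat liver microsomes and NADPH (both 0.5 mg/mL final). Plates were held 16 h at 37 C, and beta-lactamase activity was detected with LiveBLAzer over 2 h.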

This note sets out measurements from PubChem BioAssay (Tox21).

The structures appear in SMILES notation. Several values for one entry are separate records, joined by “and”; a condition that tells them apart may be missing. Identical values can stand only once. Records with an inconclusive call do not appear. A structure can be active in one record and inactive in another. Activity calls are given as the source filed them. Unless noted, calls follow the shape of the full dose curve.
% is scaled to controls: 0 for no effect and ±100 for the full control effect.

Chain of D(2) dopamine receptor (Homo sapiens) (P14416 whole entry, looked up): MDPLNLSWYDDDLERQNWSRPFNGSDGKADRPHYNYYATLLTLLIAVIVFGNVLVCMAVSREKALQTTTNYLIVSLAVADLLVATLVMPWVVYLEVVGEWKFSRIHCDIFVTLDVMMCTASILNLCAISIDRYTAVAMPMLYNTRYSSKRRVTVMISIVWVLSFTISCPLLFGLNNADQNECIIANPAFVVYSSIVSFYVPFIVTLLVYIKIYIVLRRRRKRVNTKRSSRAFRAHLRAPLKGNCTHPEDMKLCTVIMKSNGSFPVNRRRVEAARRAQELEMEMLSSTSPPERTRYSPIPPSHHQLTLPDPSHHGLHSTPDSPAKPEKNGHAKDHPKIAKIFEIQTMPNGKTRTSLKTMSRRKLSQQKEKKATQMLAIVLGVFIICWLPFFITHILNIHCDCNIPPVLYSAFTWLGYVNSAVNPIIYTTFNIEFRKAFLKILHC
Chain of Gonadotropin-releasing hormone receptor (Homo sapiens) (P30968 whole entry, looked up): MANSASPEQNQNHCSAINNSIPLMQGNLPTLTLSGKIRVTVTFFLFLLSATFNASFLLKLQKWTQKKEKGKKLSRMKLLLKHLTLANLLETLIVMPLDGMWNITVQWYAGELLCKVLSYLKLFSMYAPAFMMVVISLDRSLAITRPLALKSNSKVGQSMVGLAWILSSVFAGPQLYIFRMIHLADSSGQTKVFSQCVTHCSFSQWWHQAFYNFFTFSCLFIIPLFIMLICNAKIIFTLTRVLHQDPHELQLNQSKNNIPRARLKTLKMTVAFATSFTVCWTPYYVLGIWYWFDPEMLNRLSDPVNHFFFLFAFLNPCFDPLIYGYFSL
Chain of Muscarinic acetylcholine receptor M1 (Homo sapiens) (P11229 whole entry, looked up): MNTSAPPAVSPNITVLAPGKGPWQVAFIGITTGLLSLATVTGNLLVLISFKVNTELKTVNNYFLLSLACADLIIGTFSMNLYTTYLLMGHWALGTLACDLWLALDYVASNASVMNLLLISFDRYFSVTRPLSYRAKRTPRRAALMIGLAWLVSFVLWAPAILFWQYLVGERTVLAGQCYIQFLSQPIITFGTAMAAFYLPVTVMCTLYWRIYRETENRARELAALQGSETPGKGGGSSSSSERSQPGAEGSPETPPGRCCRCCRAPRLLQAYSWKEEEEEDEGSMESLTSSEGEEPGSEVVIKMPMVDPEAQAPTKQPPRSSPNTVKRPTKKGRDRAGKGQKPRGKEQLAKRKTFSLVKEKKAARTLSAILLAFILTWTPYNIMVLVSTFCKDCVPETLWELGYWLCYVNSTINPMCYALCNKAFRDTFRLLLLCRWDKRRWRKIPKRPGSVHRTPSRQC
Chain of KiSS-1 receptor (Homo sapiens) (Q969F8 whole entry, looked up): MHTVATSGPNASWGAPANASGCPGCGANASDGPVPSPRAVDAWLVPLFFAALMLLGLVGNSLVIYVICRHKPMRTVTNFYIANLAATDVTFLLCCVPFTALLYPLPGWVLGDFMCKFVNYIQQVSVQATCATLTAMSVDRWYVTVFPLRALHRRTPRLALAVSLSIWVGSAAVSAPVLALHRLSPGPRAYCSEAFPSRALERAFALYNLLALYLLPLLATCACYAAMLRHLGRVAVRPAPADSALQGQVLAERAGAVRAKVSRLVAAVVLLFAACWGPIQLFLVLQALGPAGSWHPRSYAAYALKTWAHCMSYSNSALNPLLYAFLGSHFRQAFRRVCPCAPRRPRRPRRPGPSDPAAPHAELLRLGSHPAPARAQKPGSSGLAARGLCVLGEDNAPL
Chain of 5-hydroxytryptamine receptor 2A (Homo sapiens) (P28223 whole entry, looked up): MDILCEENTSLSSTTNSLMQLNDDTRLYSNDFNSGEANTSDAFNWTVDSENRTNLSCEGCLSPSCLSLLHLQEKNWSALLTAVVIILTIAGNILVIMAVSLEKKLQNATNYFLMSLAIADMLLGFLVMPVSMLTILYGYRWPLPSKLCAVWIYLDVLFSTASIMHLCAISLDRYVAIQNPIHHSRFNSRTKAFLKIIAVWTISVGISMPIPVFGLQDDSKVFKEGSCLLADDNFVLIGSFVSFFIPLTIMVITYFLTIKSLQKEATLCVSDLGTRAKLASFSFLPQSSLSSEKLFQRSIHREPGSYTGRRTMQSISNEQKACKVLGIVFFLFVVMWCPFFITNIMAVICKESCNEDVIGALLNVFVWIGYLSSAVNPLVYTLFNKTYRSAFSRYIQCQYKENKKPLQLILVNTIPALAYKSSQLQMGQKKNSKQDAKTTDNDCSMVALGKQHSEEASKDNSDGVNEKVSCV

With `CC(O)COCC(C)O` (stereo unspecified), the Potency entry in experiment [1], in experiment [2], in experiment [3], in experiment [4], in [5] and in [6] was “inactive” each time. Moreover, the Potency entry in [7], in [8], in experiment [9], in experiment [10], in experiment [11] and in [12] was “inactive” in each case. The Potency result in [13], in experiment [14], in experiment [15], in experiment [16] and in [17] was “inactive” throughout.

In the case of `CCCCCCCCC(=O)O`, the Potency entry in [1], in experiment [3], in [4], in experiment [6], in [7] and in [8] was “inactive” each time. In addition, the Potency result in experiment [9], in [10], in experiment [11], in experiment [13], in experiment [15] and in experiment [18] was “inactive” in each case. The Potency entry in [19], in [16] and in experiment [17] was “inactive” each time. Further, in experiment [5], the Potency was 39.5 µM (active).

Take `O=c1[nH]cnc2c1ncn2[C@H]1CC[C@@H](CO)O1`: the Potency result in experiment [1], in experiment [2], in experiment [3], in experiment [4], in experiment [6] and in experiment [7] was “inactive” in each case. In addition, the Potency entry in experiment [8], in experiment [14], in experiment [15], in [18], in [16] and in experiment [17] was “inactive” in each case.

For the compound `Oc1c(Cl)cc(Cl)cc1Sc1cc(Cl)cc(Cl)c1O`, the Potency in experiment [1] was 13.7 µM (active) and 31.1 µM (active) and 27.3 µM (active); in [7], 20.5 µM (active) and 46.5 µM (active) and inactive; in experiment [8], 36.4 µM (active) and inactive; in experiment [18], 55.4 µM (active) and inactive. In addition, the Potency result in experiment [3], in experiment [4], in experiment [5], in experiment [20], in [9] and in experiment [15] was “inactive” in each case. For the same compound, the Potency result in experiment [19], in experiment [16] and in experiment [17] was “inactive” in each case.

In the case of `CC/C(=C(\c1ccccc1)c1ccc(OCCN(C)C)cc1)c1ccccc1`, the Potency in experiment [1] is 24.3 µM (active) [middle of 5 runs]; in experiment [8], “inactive and 51.3 µM (active)”; in [17], 38.9 µM (active) and 61.1 µM (active). Besides, the Potency entry in [3], in experiment [5], in experiment [20], in [6], in [14] and in experiment [15] was “inactive” in each case. In addition, the Potency result in experiment [16] is “inactive”.

Turning to `O=C(OCc1ccccc1)c1ccc(O)cc1`, the Potency result in [1], in experiment [2], in experiment [3], in experiment [4], in [20] and in experiment [7] was “inactive” throughout. Further, the Potency result in experiment [8], in experiment [9], in experiment [11], in experiment [12], in experiment [13] and in experiment [14] was “inactive” in each case. The Potency entry in experiment [15], in experiment [18], in [19], in experiment [16] and in experiment [17] was “inactive” in each case. In addition, the Potency in experiment [10] is 33.4 µM (active).

With `CC(=O)Nc1cccc(O)c1`, the Potency entry in experiment [1], in experiment [2], in experiment [3], in experiment [5], in [20] and in [6] was “inactive” each time. Besides, the Potency result in experiment [7], in experiment [8], in experiment [9], in experiment [14], in experiment [15] and in experiment [18] was “inactive” each time. Also, the Potency entry in experiment [19], in [16] and in experiment [17] was “inactive” throughout.

Turning to `Cc1c(N(C)C)c(=O)n(-c2ccccc2)n1C`, the Potency result in [1], in [2], in experiment [3], in experiment [4], in experiment [6] and in experiment [7] was “inactive” in each case. Besides, the Potency entry in [8], in experiment [10], in [12], in experiment [13], in [14] and in experiment [15] was “inactive” each time. The Potency entry in [19], in experiment [16] and in [17] was “inactive” each time.
